Entries with a potency or affinity are not part of this list. Values without a mark were called inactive.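 Rule for the calls: active = compounds whose fitted curve of lowered CTGF expression reaches half effect within a set concentration limit; inconclusive = flat moderate drop in CTGF, or unreliable curve fit; inactive = the rest.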
Assay: YAP1 overexpression rescue of CTGF inhibition – DLD1 cells, RT-qPCR, cherry-pick, mechanism study for YAP1 pathway inhibitor project, dose response (AID 1053127)
Details: DLD1 YAP1-overexpressing, CTGF mRNA qPCR, 24 h; series mostly up to 26 µM; CTGF fold change (delta-delta-Ct), lower = inhibition: at the top concentration

Row | Structure (SMILES) | CTGF fold change (delta-delta-Ct), lower = inhibition
1 | CO[C@@H](CN(C)S(=O)(=O)c1ccc(C)cc1)[C@@H](C)CN([C@H](C)CO)S(=O)(=O)c1cccc(Cl)c1 | 0.886 unspecified
2 | CC(C)(C)[S@](=O)N1Cc2cc(C(=O)NCc3ccccn3)nc(-c3cccc(-c4ccccc4F)c3)c2[C@@H]1CCO | 1.52 unspecified
3 | C[C@@H]1CN([C@@H](C)CO)C(=O)c2cccc(NC(=O)c3nc4ccccc4s3)c2O[C@H]1CN(C)C(=O)Nc1ccc2c(c1)OCO2 | 0.834 unspecified
4 | COc1ccc(NC(=O)N(C)C[C@H]2Oc3c(NC(=O)CCCCCC(=O)Nc4ccccc4N)cccc3C(=O)N([C@H](C)CO)C[C@@H]2C)cc1 | 1.07 unspecified [at 23.5 µM]
5 | CNC[C@H]1Oc2c(NC(=O)Nc3cccc4ccccc34)cccc2C(=O)N([C@H](C)CO)C[C@@H]1C | 0.844 unspecified
6 | C[C@H]1CN([C@@H](C)CO)C(=O)c2cccc(NC(=O)c3nc4ccccc4s3)c2O[C@@H]1CN(C)C(=O)Nc1ccc2c(c1)OCO2 | 0.677 unspecified
7 | CC(C)(C)[S@](=O)N1Cc2cc(C(=O)NCCc3ccncc3)nc(-c3cccc(-c4cccc(C#N)c4)c3)c2[C@@H]1CCO | 1.03 unspecified
8 | COc1ccc(CN(C)C[C@H]2Oc3ccc(NC(=O)Nc4ccc5c(c4)OCO5)cc3CC(=O)N([C@@H](C)CO)C[C@H]2C)cc1 | 0.62 unspecified
9 | C[C@@H]1CN([C@@H](C)CO)C(=O)c2cc(NC(=O)Nc3ccccc3)ccc2O[C@@H](C)CCCCO[C@@H]1CN(C)C(=O)Nc1ccccc1 | 1.02 unspecified
10 | COc1ccccc1S(=O)(=O)N1CC[C@@H]2[C@H]1c1cc(-c3cccc(C#N)c3)ccc1N(C)[C@H]2CO | 0.771 unspecified [at 23.5 µM]
